The text below walks through data of paper PMC7822874, “Chemoprotective antimalarials identified through quantitative high-throughput screening of Plasmodium blood and liver stage parasites” (Scientific Reports, 2021).

Where two headings read alike, the source gives them in different places.

For the assay, the system named is P. berghei-ANKA-GFP-LucCON liver stage parasites in HepG2-A16-CD81EGFP cells. Particulars: 48 h.

Turning to `COc1cccc(OCCn2cc(C(=O)c3ccco3)c3ccccc32)c1` [MLS000050800], where the note is “3 µM”, the “% viability” value is on record as 1.234.

Regarding `COc1ccc(OCCn2cc(C(=O)c3ccco3)c3ccccc32)cc1` [NCGC00101886], the “% viability” value (1 µM) is 1.363 and the “% viability” value (3 µM) was 1.13.
